This is part of a sample that, as a whole, favours compounds with a hit. Of some 83,000 tested, about 20% had one in any assay.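 Note: values are percent growth. 100 is the growth of untreated cells, values between 100 and 0 indicate rising inhibition; between -100 and 0 indicates cell death.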 Activity calls are given as the source filed them. The calls were made as follows: active = growth percent below 10; inactive = the rest.
These molecules were tested on SF-295 CNS (assay: NCI-60 one-dose screen, 48 h (100 = growth as untreated, 0 = no growth, -100 = all killed)). Conditions: 10 µM unless noted.
With `C=C1C(=O)O[C@H]2[C@H]1CC/C(COC(=O)NCCc1c[nH]c3ccccc13)=C\CC[C@@]1(C)O[C@@H]21` the growth was 83.4% (inactive).
For `COC(=O)CNc1nc(N(C)O)nc(N(C)O)n1`, the growth was 45.2% (inactive).
For `Cc1ccc(-c2nc([P+](c3ccccc3)(c3ccccc3)c3ccccc3)c(N3C[C@H]4C[C@H](C3)c3cccc(=O)n3C4)o2)cc1`, the growth was 96.1% (inactive).
In the case of `COC(=O)[C@]12CC[C@@H](C)[C@H](C)[C@@H]1C1=CC[C@@H]3[C@@]4(C)CC(=O)[C@H](OC(=O)c5ccco5)[C@@]5(C)COC(=C45)C[C@@]3(C)[C@]1(C)CC2`, the growth was 35.6% (inactive).
With `COc1ccc(/C=C/C(=O)NCC(C)O)cc1` (centres undefined) the growth was 99.7% (inactive).
For `Cc1nn(-c2ccc(Cl)cc2)c(=O)n1CCn1cnc2ccccc21`, the growth was 82.8% (inactive).
`CN1CCN(CCOc2ccc(-c3cnc4c(-c5ccccc5F)cnn4c3)cc2)CC1` was tested, and the growth was 65% (inactive).
`O=C(NO)c1ccc(Cn2c(=O)n(-c3ccccc3)c(=O)c3ccccc32)cc1` was tested, and the growth was 13.6% (inactive).
`COc1cccc2c1C(=O)c1c(O)c3c(c(O)c1C2=O)C[C@@](O)(C(=O)CO)C[C@@H]3OC1C[C@H](N)[C@H](O)[C@H](C)O1` (some centres undefined) was tested, and the growth was -22.4% (active).
`CCC(CC)C(=O)OC(C)COc1ccc(C(C)(C)C)cc1` (centres undefined) was tested, and the growth was 106% (inactive).
With `Nc1ccc(Cl)cn1` the growth was 97.3% (inactive).
With `CN1CCN(CCOc2ccc(-c3cnc4c(-c5cccc(F)c5)cnn4c3)cc2)CC1` the growth was 79.6% (inactive).
For `CCCC1CCCCN1C(=O)OCC(C)C` (centres undefined), the growth was 94.5% (inactive).
In the case of `O=S(=O)(NCCNc1cc(-c2cn(-c3ccccc3)nc2-c2cccc(O)c2)ccn1)c1cccc(F)c1`, the growth was 22.4% (inactive).
`Cc1cccc(C)c1NC(=O)CSC(=S)N1CCCCC1` was tested, and the growth was 101% (inactive).
In the case of `O=C(/C=C/c1cccc(O)c1)c1ccccc1O`, the growth was 98.6% (inactive).
With `O=C(NO)c1ccc(Cn2c(=O)n(CCc3ccc(O)cc3)c(=O)c3ccccc32)cc1` the growth was 79.1% (inactive).
For `COc1ccc(O)c(-c2cc(-c3ccc(Cl)cc3)c(C#N)c(=O)[nH]2)c1`, the growth was 61.5% (inactive).
In the case of `CCC(=O)c1c(C)[nH]c(C)c1C`, the growth was 68.3% (inactive).
In the case of `COc1cc(-c2cc3ncccc3c3nc(OCCN(C)C)c4cccnc4c23)cc(OC)c1OC`, the growth was 9.6% (active).
For `O=C(/C=C/c1cccc2ccccc12)Nc1ncc(Cc2ccccc2)s1`, the growth was -40.1% (active).
`CC(C)/C=C/CC[C@](C)(O)[C@H]1CC[C@]2(C)[C@@H]1CC[C@@H]1[C@@]3(C)C/C(=C/c4cccc(C(F)(F)F)c4)C(=O)C(C)(C)[C@@H]3CC[C@]12C` was tested, and the growth was 101% (inactive).
`O=C(NCN1C(=O)c2cccc3cccc(c23)C1=O)N1CCC(Cc2ccccc2)CC1` was tested, and the growth was 96.8% (inactive).
With `COc1cnc2c(c1)C(=O)c1c-2n(CCCNCCN2CCOCC2)c(=O)c2cc([N+](=O)[O-])ccc12` the growth was 1.52% (active).
`CCCCCCCC(=O)SCC/C=C/[C@@H]1CC(=O)NCc2cccc(n2)CN(Cc2ccc3ccccc3c2)CC(=O)N[C@@H](C(C)C)C(=O)O1` was tested, and the growth was 9.4% (active).
With `Cn1cc(-c2nc(-c3cn(C)c4ncccc34)cs2)c2cc(F)ccc21` the growth was 16.3% (inactive).
In the case of `NCCn1cc(-c2nc(-c3c[nH]c4ncccc34)cs2)c2ccccc21`, the growth was 105% (inactive).
In the case of `COc1ccc(-c2cc(-c3c(C)oc4cc5occc5c(OC)c4c3=O)nc(N)c2C#N)cc1OC`, the growth was 52.1% (inactive).
With `CN(C)c1ccc(N)c2ccccc12` the growth was 43.4% (inactive).
With `CN(C)CCCCC(C(=O)CBr)(c1ccccc1)c1ccccc1` the growth was 43.7% (inactive).
With `O=C1Nc2ccccc2/C1=C/c1cn(CCCn2c3ccccc3c(=O)c3ccccc32)c2ccccc12` the growth was 91.5% (inactive).
For `C=C(C)[C@@H]1CC[C@]2(C=NCCCNCCCCNCCCN)CC[C@]3(C)[C@H](CC[C@@H]4[C@@]5(C)CCCNC(C)(C)[C@@H]5CC[C@]43C)[C@@H]12`, the growth was 91.2% (inactive).
In the case of `CCCCn1c(-c2ccc(O)cc2)cn2c3c(=O)[nH]c(=O)n(C)c3nc12`, the growth was 78.1% (inactive).
For `Cc1nn(-c2ccc(Br)cc2)c2nc3[nH]c(=O)[nH]c(=O)c3nc12`, the growth was 98.6% (inactive).
For `Cc1cc2nc3c4cc(N)ccc4n(CCN(C)C)c3nc2cc1C`, the growth was 1.26% (active).
For `COc1ccc(-c2nc3c(c(C)nn3-c3ccc(F)cc3)c(=O)[nH]2)cc1`, the growth was 68.1% (inactive).

The molecules below were run on SF-539 CNS in the same assay as above. Conditions: 10 µM unless noted.
`C=C1C(=O)O[C@H]2[C@H]1CC/C(COC(=O)NCCc1c[nH]c3ccccc13)=C\CC[C@@]1(C)O[C@@H]21` was tested, and the growth was -35.6% (active).
For `C/C(=N\Nc1cc(C)c2ccccc2n1)c1ccccn1`, the growth was -53.8% (active).
In the case of `COC(=O)CNc1nc(N(C)O)nc(N(C)O)n1`, the growth was 47.5% (inactive).
For `Cc1ccc(-c2nc([P+](c3ccccc3)(c3ccccc3)c3ccccc3)c(N3C[C@H]4C[C@H](C3)c3cccc(=O)n3C4)o2)cc1`, the growth was 99.7% (inactive).
For `COC(=O)[C@]12CC[C@@H](C)[C@H](C)[C@@H]1C1=CC[C@@H]3[C@@]4(C)CC(=O)[C@H](OC(=O)c5ccco5)[C@@]5(C)COC(=C45)C[C@@]3(C)[C@]1(C)CC2`, the growth was 39% (inactive).
`COc1ccc(/C=C/C(=O)NCC(C)O)cc1` (centres undefined) was tested, and the growth was 92.8% (inactive).
In the case of `Cc1nn(-c2ccc(Cl)cc2)c(=O)n1CCn1cnc2ccccc21`, the growth was 101% (inactive).
For `CN1CCN(CCOc2ccc(-c3cnc4c(-c5ccccc5F)cnn4c3)cc2)CC1`, the growth was 51.3% (inactive).
For `O=C(NO)c1ccc(Cn2c(=O)n(-c3ccccc3)c(=O)c3ccccc32)cc1`, the growth was -8.95% (active).
For `COc1cccc2c1C(=O)c1c(O)c3c(c(O)c1C2=O)C[C@@](O)(C(=O)CO)C[C@@H]3OC1C[C@H](N)[C@H](O)[C@H](C)O1` (some centres undefined), the growth was -29.8% (active).
In the case of `CCC(CC)C(=O)OC(C)COc1ccc(C(C)(C)C)cc1` (centres undefined), the growth was 109% (inactive).
For `Nc1ccc(Cl)cn1`, the growth was 96.4% (inactive).
In the case of `CN1CCN(CCOc2ccc(-c3cnc4c(-c5cccc(F)c5)cnn4c3)cc2)CC1`, the growth was 70.6% (inactive).
For `CCCC1CCCCN1C(=O)OCC(C)C` (centres undefined), the growth was 100% (inactive).
With `O=S(=O)(NCCNc1cc(-c2cn(-c3ccccc3)nc2-c2cccc(O)c2)ccn1)c1cccc(F)c1` the growth was 51.2% (inactive).
`Cc1cccc(C)c1NC(=O)CSC(=S)N1CCCCC1` was tested, and the growth was 99.5% (inactive).
`O=C(/C=C/c1cccc(O)c1)c1ccccc1O` was tested, and the growth was 102% (inactive).
For `O=C(NO)c1ccc(Cn2c(=O)n(CCc3ccc(O)cc3)c(=O)c3ccccc32)cc1`, the growth was 3.09% (active).
With `COc1ccc(O)c(-c2cc(-c3ccc(Cl)cc3)c(C#N)c(=O)[nH]2)c1` the growth was 52.4% (inactive).
`CCC(=O)c1c(C)[nH]c(C)c1C` was tested, and the growth was 105% (inactive).
For `COc1cc(-c2cc3ncccc3c3nc(OCCN(C)C)c4cccnc4c23)cc(OC)c1OC`, the growth was 17.9% (inactive).
In the case of `O=C(/C=C/c1cccc2ccccc12)Nc1ncc(Cc2ccccc2)s1`, the growth was -24.4% (active).
`CC(C)/C=C/CC[C@](C)(O)[C@H]1CC[C@]2(C)[C@@H]1CC[C@@H]1[C@@]3(C)C/C(=C/c4cccc(C(F)(F)F)c4)C(=O)C(C)(C)[C@@H]3CC[C@]12C` was tested, and the growth was 97.6% (inactive).
In the case of `O=C(NCN1C(=O)c2cccc3cccc(c23)C1=O)N1CCC(Cc2ccccc2)CC1`, the growth was 102% (inactive).
`COc1cnc2c(c1)C(=O)c1c-2n(CCCNCCN2CCOCC2)c(=O)c2cc([N+](=O)[O-])ccc12` was tested, and the growth was -1.79% (active).
In the case of `CCCCCCCC(=O)SCC/C=C/[C@@H]1CC(=O)NCc2cccc(n2)CN(Cc2ccc3ccccc3c2)CC(=O)N[C@@H](C(C)C)C(=O)O1`, the growth was 59.1% (inactive).
In the case of `Fc1ccc2nc(-c3cc(-c4ccc5c(c4)OCO5)n[nH]3)[nH]c2c1`, the growth was 56.3% (inactive).
`Cn1cc(-c2nc(-c3cn(C)c4ncccc34)cs2)c2cc(F)ccc21` was tested, and the growth was 26.6% (inactive).
In the case of `NCCn1cc(-c2nc(-c3c[nH]c4ncccc34)cs2)c2ccccc21`, the growth was 90.2% (inactive).
In the case of `COc1ccc(-c2cc(-c3c(C)oc4cc5occc5c(OC)c4c3=O)nc(N)c2C#N)cc1OC`, the growth was 64.2% (inactive).
For `CN(C)c1ccc(N)c2ccccc12`, the growth was 38.4% (inactive).
`CN(C)CCCCC(C(=O)CBr)(c1ccccc1)c1ccccc1` was tested, and the growth was 20.2% (inactive).
For `O=C1Nc2ccccc2/C1=C/c1cn(CCCn2c3ccccc3c(=O)c3ccccc32)c2ccccc12`, the growth was 86.8% (inactive).
With `C=C(C)[C@@H]1CC[C@]2(C=NCCCNCCCCNCCCN)CC[C@]3(C)[C@H](CC[C@@H]4[C@@]5(C)CCCNC(C)(C)[C@@H]5CC[C@]43C)[C@@H]12` the growth was 95.3% (inactive).
In the case of `CCCCn1c(-c2ccc(O)cc2)cn2c3c(=O)[nH]c(=O)n(C)c3nc12`, the growth was 74.9% (inactive).
In the case of `Cc1nn(-c2ccc(Br)cc2)c2nc3[nH]c(=O)[nH]c(=O)c3nc12`, the growth was 99.7% (inactive).
In the case of `Cc1cc2nc3c4cc(N)ccc4n(CCN(C)C)c3nc2cc1C`, the growth was 10.5% (inactive).
`COc1ccc(-c2nc3c(c(C)nn3-c3ccc(F)cc3)c(=O)[nH]2)cc1` was tested, and the growth was 87% (inactive).

— PubChem BioAssay (NCI)
